Measured values as given in PubChem BioAssay AID651899 (Broad Institute, 2012).
Results with a measured potency or affinity are listed apart. Unmarked numbers belong to inactive results. No rule for the calls is given here.

Assay: cytotoxicity in HEK293 cells, dose response, cytotoxicity control, cell-based, plate reader, cherry-pick (AID 651899);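 also: cells exposed to compound for 48 hours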
Settings: series mostly up to 26 µM; activity change, negative = cytotoxicity: at the top concentration

SMILES	activity change, negative = cytotoxicity
C/C=C(/C)C(=O)OC(C)(C)[C@@H]1Cc2c(ccc3ccc(=O)oc23)O1	2.27%
C/C=C/c1ccc2c(c1)O[C@@H](CN(C)C(=O)Nc1ccc(OC)cc1)[C@@H](C)CN([C@@H](C)CO)S2(=O)=O	26.7%
Cc1cnc(C(=O)NC2CC(C)(C)Cc3c2cnn3-c2cccc(F)c2)cn1 (stereo not given)	-10.2%
O=C(C[C@H]1C[C@@H]2c3cc(NC(=O)c4cccnc4)ccc3O[C@@H]2[C@@H](CO)O1)NCC(F)(F)F	5.96%
CN1c2ccc(-c3cccc(F)c3)cc2[C@H]2[C@H](CCN2C(=O)c2ccc3c(c2)OCO3)[C@H]1CO	1.38% [at 23.5 µM]
CCCCN1C(=O)c2ccc(C(=O)Nc3cccnc3)cc2C1=O	-18.1%
COc1ccccc1S(=O)(=O)N1CC[C@@H]2[C@H](CO)Nc3ccc(-c4cccc(C#N)c4)cc3[C@@H]21	16%
CNC(=O)C[C@H]1CC[C@@H]2[C@H](COC[C@@H](O)CN2C(=O)Nc2ccc3c(c2)OCO3)O1	2.39%
Cc1nc2nc(SCC(=O)NCCCN3CCOCC3)nn2c(C)c1Cc1ccccc1	18.9%
COc1cccc(-c2ccc3c(c2)[C@H]2[C@H](CCN2C(=O)C2CCC2)[C@@H](CO)N3)c1	2.77%
CCC(=O)N1CC[C@@H]2[C@H]1c1cc(-c3cccc(F)c3)ccc1N(C)[C@@H]2CO	5.37% [at 23.5 µM]
Cn1nnc2cc(C(=O)Nc3cccnc3)ccc21	-8.5%
O=C(C1CCOCC1)N1CC[C@@H]2[C@H](CO)Nc3ccc(Br)cc3[C@@H]21	14.2%
Cc1ccc(Cc2c(C)nc3nc(SCC(=O)NCCCN4CCCCC4)nn3c2C)cc1	20.8%
COc1ccc(CCNC(=O)c2cnc3n(c2=O)CCS3)cc1OC	14.5%
COc1cc(-c2n[nH]c(=S)n2-c2cccc(C(F)(F)F)c2)cc(OC)c1OC	-17.8%
CNC(=O)C[C@H]1CC[C@@H]2[C@H](COC[C@@H](O)CN2C(=O)Nc2ccc(Cl)c(Cl)c2)O1	11.3%
CCC(CO)[n+]1c(C)cc(/C=C2\Sc3ccccc3N2Cc2ccccc2)cc1C (stereo not given)	-18.5%
COc1cccc(NC(=O)CCC2CCN(C(=O)c3ccc(C(C)=O)s3)CC2)c1	11.9%
CC1(C(=O)NCc2ccc(F)c(F)c2)Cc2c(-c3cccc(C(N)=O)c3)ccnc2O1 (stereo not given)	-17.7%
